Many of the other results were omitted from the sample, so hits are more common in it than they were.
CBX7 inh = CBX7 chromodomain binding inhibitors, primary screen, biochemical, AlphaScreen. Chromobox protein homolog 7 (Homo sapiens), O95931. AlphaScreen His6-CBX7 / biotin-H3K27me3 peptide binding; active compounds read low. normalised signal (fraction of DMSO) (test concentration not listed). hit rate 1.1% among 66,000; in the data active = normalised signal below about 0.5
Target sequence (O95931 whole entry, looked up): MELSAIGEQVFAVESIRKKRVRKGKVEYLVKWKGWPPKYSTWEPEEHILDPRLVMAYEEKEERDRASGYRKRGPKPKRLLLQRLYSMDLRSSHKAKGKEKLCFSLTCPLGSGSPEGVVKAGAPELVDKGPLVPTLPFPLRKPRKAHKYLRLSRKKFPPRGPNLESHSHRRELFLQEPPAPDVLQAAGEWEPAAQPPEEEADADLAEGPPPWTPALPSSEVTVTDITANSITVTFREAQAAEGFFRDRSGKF
Numbers without * were called inactive.

SMILES | CBX7 inh
COc1ccc(NC2c3ccccc3C(=O)N2Cc2ccccc2)cc1Cl (stereo not drawn) | 0.99
COc1ccc(NC(=O)c2cc3c(n(-c4ccccc4)c2=O)CCCC3=O)c(OC)c1 | 0.99
O=C(CS(=O)(=O)c1nc(-c2ccccc2)cn1-c1ccc(Cl)cc1)Nc1ccc(F)cc1 | 0.86
Cc1ccc(OCCn2cnc3cc(C)c(C)cc32)cc1 | 0.77
Oc1c(C(Nc2ccccn2)c2ccccc2)ccc2cccnc12 (stereo not drawn) | 0.01*
COc1ccc(NC(=O)[C@H](Cc2ccccc2)N2Cc3ccccc3C2=O)cc1OC | 0.42*
COc1ccc(-n2nc(C(=O)NCC(=O)Nc3ccc(F)cc3)c3ccccc3c2=O)cc1Cl | 1.2
CCCCN(C)C(=O)c1cccc(NC2=NC3CS(=O)(=O)CC3S2)c1 (stereo not drawn) | 0.76
Cc1ccccc1OCc1nc(C#N)c(N2CCCCC2)o1 | 0.71
CC(NC(=O)c1ccc2c(c1)N(Cc1ccccc1F)C(=O)CS2)c1ccccc1 (stereo not drawn) | 1
COc1cccc(NC(=O)CSc2nccn2-c2cccc(Cl)c2)c1 | 0.84
COc1ccc(-c2nc(SCC(=O)Nc3ccccc3)c(-c3ccccc3)[nH]2)cc1OC | 0.83
CC(=O)Nc1nc(-c2ccc(Oc3ccccc3)cc2)cs1 | 0.92
CCOc1cc2c(cc1OCC)C1C(C(=O)Nc3cccnc3)c3ccccc3C(=O)N1CC2 (stereo not drawn) | 1.1
Cc1[nH]nc(-c2ccc(O)c(C)c2O)c1Oc1ccccc1 | 0.64
COc1ccc(C)cc1NC(=O)C1(c2ccccc2)CCOCC1 | 1.1
COc1cc(OC)cc(-c2nnc(NC(=O)c3ccc(S(=O)(=O)N4CCCCCC4)cc3)o2)c1 | 0.8
O=C(NCCCN1CCN(c2cccc(Cl)c2)CC1)[C@@H](c1ccccc1)N1Cc2ccccc2C1=O | 0.95
CN(C1CCCCC1)S(=O)(=O)c1ccc(C(=O)Nc2nnc(-c3ccccc3Cl)o2)cc1 | 0.91
COc1cccc(-c2nc(-c3nonc3N)no2)c1 | 0.96
O=C(O)c1ccc(-c2nc(-c3ccc(-c4ccccc4)cc3)c(-c3ccc(-c4ccccc4)cc3)[nH]2)cc1 | 0.54
CC(C)(C)c1ccc(-c2nnc3sc(-c4ccccn4)nn23)cc1 | 0.11*
COc1ccc(NC(=O)c2cnc(N3CCN(c4ccccc4OC)CC3)c3ccccc23)cc1OC | 0.73
CC(C)CCNC(=O)c1cc(-c2ccncc2)nc2ccccc12 | 1
CCCCN(CCCNC(=O)c1cc(-c2ccncc2)nc2ccccc12)c1ccccc1 | 0.77
SMILES | CBX7 inh
COc1ccc(NC(=O)CNC(=O)Cn2cnc3sc4c(c3c2=O)CCCC4)cc1Cl | 1
CCN(CC)S(=O)(=O)c1ccc(C(=O)Nc2nnc(COC)o2)cc1 | 0.024*
Cc1nnc(Nc2ccc(S(=O)(=O)Nc3nccs3)cc2)c2ccccc12 | 0.49*
CC(=O)Nc1nc(-c2ccc(C)cc2)cs1 | 0.87
Cc1ccccc1N(C)S(=O)(=O)c1ccc2[nH]cc(C(=O)N3CCCCC3)c(=O)c2c1 | 1
Cc1ccccc1Nc1c(-c2ccccn2)nc2ccc(Br)cn12 | 0.92
CN(C)c1ccc(C2NC(C(=O)O)Cc3c2[nH]c2ccccc32)cc1 (stereo not drawn) | 0.25*
Cc1ccc2c(c1)N(C(C)C(=O)NCc1ccccc1)C(=O)CO2 (stereo not drawn) | 1
COc1ccccc1-c1c(C)nn2c(N(C)C3CCCCC3)cc(C)nc12 | 1
CCc1ccc(NC(=O)c2cccc3c2C(=O)N(c2ccc(OC)cc2)C3)cc1 | 0.73
CCCn1c(C2CC(=O)N(c3ccc(Br)cc3)C2)nc2ccccc21 (stereo not drawn) | 0.95
CCN(Cc1ccccc1)S(=O)(=O)c1ccc2oc(C(=O)O)c(C)c2c1 | 1.2
Cc1oc(-c2cccc(Cl)c2)nc1CN1CCC(C(=O)NC(C)CCc2ccccc2)CC1 (stereo not drawn) | 1.2
CCCCCC1C(c2ccccc2)N(C)C(c2ccccc2)CC1(O)c1cccc(OC)c1 (stereo not drawn) | 0.98
Cc1ccc(C(=O)Nc2nnc(CCS(=O)(=O)c3ccc(C)cc3)s2)cc1 | 1
O=C(Nc1nnc(C2CC2)o1)c1ccc(S(=O)(=O)N2CCOCC2)cc1 | 0.44*
CCn1c(C(=O)c2ccccc2)c(C(=O)O)c2ccccc21 | 1
COc1ccc(-n2c3c(cc(C(=O)Nc4ccc(OC)cc4OC)c2=O)C(=O)CC(C)(C)C3)cc1 | 1.1
Cc1nc2cc(-c3cccc(F)c3)nn2c(C)c1CCC(=O)Nc1ccccc1 | 0.97
O=C(NCc1cccs1)c1ccc2c(c1)N(Cc1ccccc1F)C(=O)c1ccccc1S2 | 1
COc1cccc(OCC(O)CN2CCOCC2)c1 (stereo not drawn) | 1.1
CN(CCCNS(=O)(=O)c1ccc2c(c1)n(C)c(=O)c(=O)n2C)Cc1ccccc1 | 1
CCCCN(C)CCCNC(=O)c1cc(Nc2ccc(OC)c(OC)c2)nc2ccccc12 | 0.74
CCN1CCN(C(c2cccs2)C(C)NC(=O)CC(C)C)CC1 (stereo not drawn) | 1.1
CC1CCCN(S(=O)(=O)c2ccc3[nH]c(=O)cc(C(=O)NC4CC4)c3c2)C1 (stereo not drawn) | 1
SMILES | CBX7 inh
O=C1CCCC2=C1C(c1cccs1)CC(=O)N2c1ccc(Br)cc1F (stereo not drawn) | 0.93
CCCCOc1cccc(-c2nc3c(C(=O)OC)c[nH]n3c2NC2CCCC2)c1 | 0.2*
COCCNC(=O)c1c[nH]c2ccc(S(=O)(=O)Nc3cc(C)cc(C)c3)cc2c1=O | 0.94
CCn1cnc2cc(NCc3ccccc3OC)ccc21 | 0.96
CCOC(=O)c1cnc2ccc(OCC)cc2c1N1CCN(c2ccccc2F)CC1 | 0.17*
CCOC(=O)c1[nH]cnc1C(=O)Nc1ccccn1 | 0.19*
CC(C)c1ccc(Nc2ncnc3c2cnn3-c2ccc(Cl)cc2)cc1 | 1
